Data taken from the supplement of paper PMC8728848.
About 410 targets per protein were measured; listed, in parts, are those with the strongest signals and a random draw of the rest.

Key:
Test in all cases: glycan array binding signal (z-score within array); higher = stronger binding
Settings in all cases: glycan notation: IUPAC condensed, linker removed
[1] = target: Fuc(a1-2)Gal(b1-4)GlcNAc(b1-2)Man(a1-3)[Fuc(a1-2)Gal(b1-4)GlcNAc(b1-2)Man(a1-6)]Man(b1-4)GlcNAc(b1-4)GlcNAc
Outline: (§1)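 Columns mapping to the same glycan were averaged after glycan names were converted to IUPAC-condensed notation. The data come from 3228 arrays in the Consortium for Functional Glycomics database, limited to those with an available protein sequence. Binding is reported as a within-array Z-score averaged across arrays of one protein sequence and across linkers.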

[2] = target: Fuc(a1-2)Gal(b1-4)GlcNAc(b1-6)GalNAc
Outline: as §1

Fuc(a1-2)Gal6S(b1-4)Glc = target: Fuc(a1-2)Gal6S(b1-4)Glc
Outline: as §1

[3] = target: Fuc(a1-2)Gal6S(b1-4)Glc6S
Outline: as §1

[4] = target: Fuc(a1-2)[Gal(a1-3)]Gal(b1-4)GlcNAc(b1-2)Man(a1-3)[Fuc(a1-2)[Gal(a1-3)]Gal(b1-4)GlcNAc(b1-2)Man(a1-6)]Man(b1-4)GlcNAc(b1-4)GlcNAc
Outline: as §1

[5] = target: Fuc(a1-2)[Gal(a1-3)]Gal(b1-4)GlcNAc(b1-3)[Fuc(a1-2)[Gal(a1-3)]Gal(b1-4)GlcNAc(b1-6)]GalNAc
Outline: as §1

[6] = target: Fuc(a1-2)[Gal(a1-3)]Gal(b1-4)GlcNAc(b1-6)GalNAc
Outline: as §1

[7] = target: Fuc(a1-2)[Gal(a1-4)]Gal(b1-4)GlcNAc
Outline: as §1

[8] = target: Fuc(a1-2)[GalNAc(a1-3)]Gal
Outline: as §1

[9] = target: Fuc(a1-2)[GalNAc(a1-3)]Gal(b1-4)Glc
Outline: as §1

[10] = target: Fuc(a1-3)[Gal3S(b1-4)]GlcNAc
Outline: as §1

[11] = target: Fuc(a1-3)[GalNAc(b1-4)]GlcNAc
Outline: as §1

Gal(a1-3)Gal(b1-4)Glc = target: Gal(a1-3)Gal(b1-4)Glc
Outline: as §1

Gal(a1-3)GalNAc = target: Gal(a1-3)GalNAc
Outline: as §1

[12] = target: Gal(a1-4)Gal(b1-4)GlcNAc(b1-3)Gal(b1-4)Glc
Outline: as §1

Gal(b1-3)Gal = target: Gal(b1-3)Gal
Outline: as §1

[13] = target: Gal(b1-3)[Fuc(a1-4)]GlcNAc(b1-6)GalNAc
Outline: as §1

[14] = target: Gal(b1-4)GlcNAc(b1-2)Man(a1-3)[Gal(b1-4)GlcNAc(b1-2)Man(a1-6)][Gal(b1-4)GlcNAc(b1-4)]Man(b1-4)GlcNAc(b1-4)[Fuc(a1-6)]GlcNAc
Outline: as §1

[15] = target: Gal(b1-4)GlcNAc(b1-2)[Gal(b1-4)GlcNAc(b1-4)]Man(a1-3)[Gal(b1-4)GlcNAc(b1-2)Man(a1-6)]Man(b1-4)GlcNAc(b1-4)GlcNAc
Outline: as §1

[16] = target: Gal(b1-4)GlcNAc(b1-3)Gal(b1-4)GlcNAc(b1-2)Man(a1-3)[Gal(b1-4)GlcNAc(b1-3)Gal(b1-4)GlcNAc(b1-2)Man(a1-6)]Man(b1-4)GlcNAc(b1-4)[Fuc(a1-6)]GlcNAc
Outline: as §1

Gal(b1-4)GlcNAc6P = target: Gal(b1-4)GlcNAc6P
Outline: as §1

Gal6S(b1-4)Glc = target: Gal6S(b1-4)Glc
Outline: as §1

GalNAc(b1-4)GlcNAc6S = target: GalNAc(b1-4)GlcNAc6S
Outline: as §1

GlcA(b1-6)Gal = target: GlcA(b1-6)Gal
Outline: as §1

[17] = target: GlcNAc(a1-3)Gal(b1-4)GlcNAc
Outline: as §1

[18] = target: GlcNAc(a1-4)Gal(b1-4)GlcNAc(b1-3)Gal(b1-4)[Fuc(a1-3)]GlcNAc(b1-3)Gal(b1-4)[Fuc(a1-3)]GlcNAc
Outline: as §1

[19] = target: GlcNAc(a1-6)Gal(b1-4)GlcNAc
Outline: as §1

[20] = target: GlcNAc(b1-2)Man(a1-3)[GlcNAc(b1-2)Man(a1-6)]Man(b1-4)GlcNAc(b1-4)[Fuc(a1-6)]GlcNAc
Outline: as §1

[21] = target: GlcNAc(b1-3)Gal(b1-4)GlcNAc(b1-3)Gal(b1-4)GlcNAc
Outline: as §1

[22] = target: GlcNAc(b1-3)Gal(b1-4)GlcNAc(b1-3)Gal(b1-4)GlcNAc(b1-2)[GlcNAc(b1-3)Gal(b1-4)GlcNAc(b1-3)Gal(b1-4)GlcNAc(b1-6)]Man(a1-6)[GlcNAc(b1-3)Gal(b1-4)GlcNAc(b1-3)Gal(b1-4)GlcNAc(b1-2)Man(a1-3)]Man(b1-4)GlcNAc(b1-4)[Fuc(a1-6)]GlcNAc
Outline: as §1

[23] = target: GlcNAc(b1-3)Gal(b1-4)GlcNAc(b1-3)Gal(b1-4)GlcNAc(b1-3)Gal(b1-4)GlcNAc(b1-3)Gal(b1-4)GlcNAc(b1-2)Man(a1-3)[GlcNAc(b1-3)Gal(b1-4)GlcNAc(b1-3)Gal(b1-4)GlcNAc(b1-3)Gal(b1-4)GlcNAc(b1-3)Gal(b1-4)GlcNAc(b1-2)Man(a1-6)]Man(b1-4)GlcNAc(b1-4)GlcNAc
Outline: as §1

[24] = target: GlcNAc(b1-4)GlcNAc(b1-4)GlcNAc(b1-4)GlcNAc(b1-4)GlcNAc
Outline: as §1

[25] = target: GlcNAc(b1-4)GlcNAc(b1-4)GlcNAc(b1-4)GlcNAc(b1-4)GlcNAc(b1-4)GlcNAc
Outline: as §1

[26] = target: GlcNAc6S(b1-3)Gal(b1-4)GlcNAc
Outline: as §1

[27] = target: Man(a1-2)Man(a1-2)Man(a1-3)Man
Outline: as §1

[28] = target: Neu5Ac(a2-3)Gal(b1-3)GlcNAc(b1-2)[Neu5Ac(a2-3)Gal(b1-3)GlcNAc(b1-4)]Man(a1-6)[Neu5Ac(a2-3)Gal(b1-3)GlcNAc(b1-2)Man(a1-3)]Man(b1-4)GlcNAc(b1-4)GlcNAc
Outline: as §1

[29] = target: Neu5Ac(a2-3)Gal(b1-3)GlcNAc(b1-3)Gal(b1-3)GlcNAc
Outline: as §1

[30] = target: Neu5Ac(a2-3)Gal(b1-4)GlcNAc(b1-2)Man
Outline: as §1

[31] = target: Neu5Ac(a2-3)[GalNAc(b1-4)]Gal(b1-4)GlcNAc(b1-3)GalNAc
Outline: as §1

[32] = target: Neu5Ac(a2-6)Gal(b1-4)GlcNAc(b1-2)Man(a1-3)[Man(a1-6)]Man(b1-4)GlcNAc(b1-4)GlcNAc
Outline: as §1

[33] = target: Neu5Ac(a2-6)Gal(b1-4)GlcNAc(b1-2)Man(a1-3)[Neu5Ac(a2-3)Gal(b1-4)GlcNAc(b1-2)Man(a1-6)]Man(b1-4)GlcNAc(b1-4)GlcNAc
Outline: as §1

[34] = target: Neu5Ac(a2-6)Gal(b1-4)GlcNAc(b1-2)[Neu5Ac(a2-6)Gal(b1-4)GlcNAc(b1-6)]Man(a1-6)[Neu5Ac(a2-6)Gal(b1-4)GlcNAc(b1-2)Man(a1-3)][GlcNAc(b1-4)]Man(b1-4)GlcNAc(b1-4)GlcNAc
Outline: as §1

[35] = target: Neu5Ac(a2-6)GalNAc(b1-4)GlcNAc
Outline: as §1

[36] = target: Neu5Ac(a2-8)Neu5Ac(a2-3)Gal(b1-3)GalNAc(b1-4)[Neu5Ac(a2-3)]Gal(b1-4)Glc
Outline: as §1

[37] = target: Neu5Ac(a2-8)Neu5Ac(a2-3)Gal(b1-3)GalNAc(b1-4)[Neu5Ac(a2-8)Neu5Ac(a2-3)]Gal(b1-4)Glc
Outline: as §1

[38] = target: Neu5Ac(a2-8)Neu5Ac(a2-3)[Gal(b1-3)GalNAc(b1-4)]Gal(b1-4)Glc
Outline: as §1

[39] = target: Neu5Ac(a2-8)Neu5Ac(a2-8)Neu5Ac(a2-3)Gal(b1-4)Glc
Outline: as §1

Neu5Ac(b2-6)GalNAc = target: Neu5Ac(b2-6)GalNAc
Outline: as §1

[40] = target: Neu5Gc(a2-3)Gal(b1-3)GlcNAc
Outline: as §1

B1: Thrombomodulin Lectin (Mus musculus) (protein)
chain: LSALAKLQPTGSQCVEHECFALFQGPATFLDASQACQRLQGHLMTVRSSVAADVISLLLSQSSMDLGPWIGLQLPQGCDDPVHLGPLRGFQWVTGDNHTSYSRWARPNDQTAPLCGPLCVTVSTATEAAPGEPAWEEKPCETETQGFLCEFYFTASCRVDPIPVREDTKEEEGAGEPPVSPTPGSPTGPPSARPVLDEPRVPITQNPCPPLKECPPCAAPDLEGGPSVFIFPPKIKDVLMISLSPMVTCVVVDVSEDDPDVQISWFVNNVEVHTAQTQTHREDYNSTLRVVSALPIQHQDWMSGKAFACAVNNRALPSPIEKTISKPRGPVRAPQVYVLPPPAEEMTKKEFSLTCMITGFLPAEIAVDWTSNGRTEQNYKNTATVLDSDGSYFMYSKLRVQKSTWERGSLFACSVVHEGLHNHLTTKTISRSLGK
glycan array binding signal (z-score) [1]: 0.621
glycan array binding signal (z-score) [2]: 2.73
glycan array binding signal (z-score) (Fuc(a1-2)Gal6S(b1-4)Glc): 2.72
glycan array binding signal (z-score) [3]: 0.784
glycan array binding signal (z-score) [4]: 2.81
glycan array binding signal (z-score) [5]: 2.22
glycan array binding signal (z-score) [6]: 0.082
glycan array binding signal (z-score) [7]: 0.651
glycan array binding signal (z-score) [8]: 0.693
glycan array binding signal (z-score) [9]: -0.508
glycan array binding signal (z-score) [10]: -0.275
glycan array binding signal (z-score) [11]: 0.174
glycan array binding signal (z-score) (Gal(a1-3)Gal(b1-4)Glc): 0.642
glycan array binding signal (z-score) (Gal(a1-3)GalNAc): -0.598
glycan array binding signal (z-score) [12]: 0.021
glycan array binding signal (z-score) (Gal(b1-3)Gal): 2.2
glycan array binding signal (z-score) [13]: -0.03
glycan array binding signal (z-score) [14]: 0.267
glycan array binding signal (z-score) [15]: 2.75
glycan array binding signal (z-score) [16]: 1.18
glycan array binding signal (z-score) (Gal(b1-4)GlcNAc6P): 2.7
glycan array binding signal (z-score) (Gal6S(b1-4)Glc): -1.09
glycan array binding signal (z-score) (GalNAc(b1-4)GlcNAc6S): 0.18
glycan array binding signal (z-score) (GlcA(b1-6)Gal): 1.32
glycan array binding signal (z-score) [17]: -1.21
glycan array binding signal (z-score) [18]: 0.73
glycan array binding signal (z-score) [19]: 1.09
glycan array binding signal (z-score) [20]: -0.281
glycan array binding signal (z-score) [21]: -0.268
glycan array binding signal (z-score) [22]: 2.07
glycan array binding signal (z-score) [23]: 0.151
glycan array binding signal (z-score) [24]: -1.3
glycan array binding signal (z-score) [25]: 1.17
glycan array binding signal (z-score) [26]: 0.319
glycan array binding signal (z-score) [27]: -0.544
glycan array binding signal (z-score) [28]: 0.153
glycan array binding signal (z-score) [29]: -1.59
glycan array binding signal (z-score) [30]: -1.13
glycan array binding signal (z-score) [31]: 2.15
glycan array binding signal (z-score) [32]: 2.04
glycan array binding signal (z-score) [33]: -0.553
glycan array binding signal (z-score) [34]: 0.307
glycan array binding signal (z-score) [35]: -1.18
glycan array binding signal (z-score) [36]: 1.68
glycan array binding signal (z-score) [37]: -0.913
glycan array binding signal (z-score) [38]: 0.046
glycan array binding signal (z-score) [39]: 3.06
glycan array binding signal (z-score) (Neu5Ac(b2-6)GalNAc): 1.37
glycan array binding signal (z-score) [40]: -0.635
